# CCT modulator = changes cytosolic chaperonin activity; activity change, % (concentration not given with the values), hits read low; AID 651819; purified chaperonin ATPase assay, HTRF ADP detection, 30 min; actives 0.3% (n = 360,000); in the data active = activity change below about -30%
#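 Nucleotide hydrolysis assay: TRiC at 20–40 nM final (set by batch activity) with 10 uM ATP, 30 min at 37 °C, in presence of 76 uM compound. Detection by competitive ADP HTRF, 30 min ambient.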
# PLK1 PBD inh = blocks phosphopeptide binding to human PLK1 polo-box domain; P53350; Plk1 PBD binding of FITC phosphopeptide, fluorescence polarization; Potency, µM, for the others: max response, negative = inhibition, usual class: inhibitors; actives 2.8% (n = 360,000); AID 720504; note: potency is the fitted concentration of half-maximal effect; series mostly up to about 57 µM; nearly all actives have a fitted effect of over 65% in size
# Target sequence (P53350 whole entry, looked up, the tested form may be a part): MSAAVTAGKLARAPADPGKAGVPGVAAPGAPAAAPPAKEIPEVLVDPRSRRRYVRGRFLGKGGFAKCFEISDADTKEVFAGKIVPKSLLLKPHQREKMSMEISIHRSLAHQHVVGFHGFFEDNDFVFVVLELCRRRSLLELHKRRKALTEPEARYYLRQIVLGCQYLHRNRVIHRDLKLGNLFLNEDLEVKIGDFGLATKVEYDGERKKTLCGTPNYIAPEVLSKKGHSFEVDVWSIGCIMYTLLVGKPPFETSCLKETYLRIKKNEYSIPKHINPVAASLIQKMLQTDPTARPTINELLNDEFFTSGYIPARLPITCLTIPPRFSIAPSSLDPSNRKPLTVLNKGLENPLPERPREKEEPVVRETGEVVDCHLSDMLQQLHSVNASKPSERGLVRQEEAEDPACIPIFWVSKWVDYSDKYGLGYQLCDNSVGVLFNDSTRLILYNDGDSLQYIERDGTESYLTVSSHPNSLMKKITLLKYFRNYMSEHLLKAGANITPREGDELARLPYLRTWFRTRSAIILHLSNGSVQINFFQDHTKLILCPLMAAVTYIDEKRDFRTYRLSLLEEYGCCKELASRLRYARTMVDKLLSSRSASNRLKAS
# VDR inhibitor = blocks the human vitamin D receptor. P11473. VDR-SRC2-3 peptide fluorescence polarization, 2 h. Potency, µM, for the others: max response, negative = inhibition, most hits filed as inhibitors. actives 0.93% (n = 400,000). AID 504847; note: potency is the fitted concentration of half-maximal effect
#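 Two reagent solutions held at 4 deg C in the dark were dispensed, compounds pinned at 23 nl, and the mixture incubated 2 h at room temperature. Read-out: fluorescence polarization of VDR–SRC2-3 peptide binding.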
# Sfp inh = Sfp phosphopantetheinyl transferase inhibition | AID 1490 | Potency, µM, for inactives: largest response in the series, negative = inhibition, actives largely listed as inhibitors | Biochemical Sfp PPTase activity, qHTS | actives 3.5% (n = 310,000) | Q9F4F7;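 note: the enzyme is Sfp with the accession as filed and its product quenches rhodamine fluorescence; potency is the fitted concentration of half-maximal effect; 0% = enzyme reaction without inhibitor and -100% = no enzyme wells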
#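 With Hepes-Na pH 7.6 buffer containing 10 mM MgCl2, Sfp (15 nM) modified BHQ-2-YbbR (12.5 uM) using rhodamine-CoA (5 uM). Two reads 30 minutes apart at 525/598 nm yielded each well's rate.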
# G9a inh = inhibitors of human histone lysine methyltransferase G9a. Q96KQ7. G9a H3K9 monomethylation, AlphaScreen, 2 h. Potency, µM (series often up to 102 µM), without a hit: at the highest dose activity, negative = inhibition, most hits filed as inhibitors. actives 8.8% (n = 350,000). AID 504332; note: potency is the fitted concentration of half-maximal effect; nearly all actives have a fitted effect of over 75% in size
#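 AlphaScreen detection with an anti-monomethyl H3K9 antibody quantified product after a 2 h room-temperature reaction containing 500 nM biotinylated H3K9 peptide, 20 µM SAM and 20 nM enzyme, which had been preincubated 15 min with compound.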
# Mm-Cpn inhibitor = inhibitors of Methanococcus maripaludis chaperonin TRiC (MmCpn). actives 0.031% (n = 330,000). Potency, µM (series often up to 76.9 µM), inactives show at the top dose activity, negative = inhibition, most hits filed as inhibitors. purified Mm-Cpn ATPase, ADP Transcreener TR-FRET; note: potency is the fitted concentration of half-maximal effect; nearly all actives have a fitted effect of over 80% in size
#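 Inhibition of chaperonin ATP hydrolysis is measured as reduced ADP production, detected by competitive TR-FRET in which signal falls with ADP. Final enzyme 25 nM and ATP 10 uM, reacted 30 min at 37°C.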
# Starred values were filed as active, the others as inactive; ? = inconclusive; / = no result given; ! = not active in a repeat; [ ] = another dose, or the depositor's remark. A selection: hits, their analogues and other compounds. The true share with any hit is near 10%. Unless noted, calls come from the whole dose curve; as a rule, active = well fitted curve in the direction sought with a large enough effect; inconclusive = small, poorly fitted or top-dose-only effect, or another doubt; inactive = no such curve, though single readings can be large; an effect the other way counts as inactive or inconclusive. Unless noted, % is set by controls: 0 for no effect and ±100 for the full control effect.
SMILES,CCT modulator,PLK1 PBD inh,VDR inhibitor,Sfp inh,G9a inh,Mm-Cpn inhibitor
COc1ccc(N2CCN(CC(=O)Nc3cc(C)cc(C)c3)CC2)cc1,2,-3%,3%,12%,79µM*,-1%
COc1ccc(C(=O)N/C(=C/c2cccs2)c2nc3ccccc3[nH]2)cc1OC,0,-4%,3%,0%,-20%[59 µM],-2%
Cc1cc(Nc2ccc3ccccc3c2)n2ncnc2n1,0,-3%,-16%,-11%,16µM*,-1%
CCN(CC)S(=O)(=O)c1ccc(Cl)c(NC(=O)CSc2cccc[n+]2[O-])c1,0,-8%,-11%,-5%,7%,-1%
COc1ccc(C(=O)Nc2nc3n(n2)C(c2ccccc2)C=C(c2ccccc2)N3)cc1 (stereo unspecified),/,/,-3%,/,25µM*,/
Cc1cc(Cl)c(OCCOCCN2CCCC(C)C2)c(Br)c1 (stereo unspecified),-5,9%,-7%,-14%,16µM*,1%
COc1cc2c(cc1NC(=O)COC(=O)CNS(=O)(=O)c1ccc(C)cc1)oc1ccccc12,-3,5%,-22%,-18%,40µM*,1%
Cc1ccc(/C=N/NC(=O)C(C)Oc2cccc3ccccc23)o1 (stereo unspecified),1,-19%,-16%,56µM*,20µM*,2%
NS(=O)(=O)c1ccc(N/N=C/c2cn(-c3ccccc3)nc2-c2cccs2)cc1,1,-8%,-12%,10%,10µM*,0%
Cc1cc(C)n(-c2nc3cc(Cl)c(Cl)cc3nc2Nc2c(C)cccc2C)n1,/,/,-1%,/,4%[59 µM],/
COc1ccc(-c2cc(C(=O)NCc3ccc(F)cc3)no2)cc1,/,/,-12%,/,5%[59 µM],/
CCCCn1c(-c2ccc(OC(F)F)cc2)nc2c1c(=O)[nH]c(=O)n2CC(C)C,1,1%,-1%,2%,50µM*,1%
CC1CCN(CCOCCOc2ccccc2Br)CC1,-1,-5%,-9%,-12%,?,-6%
CCCCNc1cc(NC(C)=O)cc2cc(OC)c(OC)cc12,2,-14%,13%,1%,45µM*,-4%
CCC(=O)N1CCc2cc(CNC(=O)c3ccc(OC)cc3)ccc21,/,/,10%,/,6%[59 µM],/
COC(=O)C1=NN(c2ccc(C)cc2)C2(S1)SC(C(C)=O)=C(C)N2c1ccccc1 (stereo unspecified),-2,0%,-1%,-4%,11µM*,1%
O=C(N/N=C/c1cccnc1)c1ccc(Cl)c(Cl)c1,0,1%,0%,/,/,/
COc1cccc(Nc2c(F)c(OC)c(F)c(F)c2C(=O)O)c1,-1,-7%,14%,1%,?,3%
O=C(O[C@@H]1OC2COC(=O)c3cc(O)c(O)c(O)c3-c3c(cc(O)c(O)c3O)C(=O)O[C@@H]([C@H]1O)[C@@H]2O)c1cc(O)c(O)c(O)c1,1,9.5µM*,-17%,4.5µM*,1.6µM*,-1%
CCOc1ccccc1CNC(=O)CN1C(=O)c2cccnc2Oc2ccc(C)cc21,/,/,3%,/,-2%[59 µM],/
NCCCC[C@@H]1NC(=O)c2cc([N+](=O)[O-])cc(I)c2SC[C@@H](C(N)=O)NC(=O)[C@H](Cc2ccc(O)cc2)NC1=O,1,?,1%,-22%,35µM*,-1%
CCOC(=O)c1ccc(CN(Cc2ccc(F)cc2)S(=O)(=O)c2ccc(F)c(C(=O)Nc3cc(Cl)ccc3OC)c2)cc1,/,/,6%,/,-6%[59 µM],/
CCOc1ccc(C(=S)NC2CCCCC2)cc1OCC,0,6µM*,40µM*,14µM*,7.9µM*,-1%
O=C(O)CCc1ccc(-c2ccc(Cl)cc2)n1-c1cccc(C(F)(F)F)c1,/,/,?,/,16µM*,/
CCC(=O)N1CCc2cc(Br)cc(S(=O)(=O)NCCc3ccccc3Cl)c21,/,/,-6%,/,0%[59 µM],/
SMILES,CCT modulator,PLK1 PBD inh,VDR inhibitor,Sfp inh,G9a inh,Mm-Cpn inhibitor
O=C(CCCc1ccccc1)Nc1ccnn1C1CCN(Cc2ccccn2)CC1,-2,-11%,-2%,1%,79µM*,0%
CCCCC/C=C\C/C=C\CCCCCCCC(=O)NCC(=O)O,/,/,-2%,16%,9%[59 µM],/
COC(=O)C1=C(O)/C(=C\c2ccc(CNS(=O)(=O)c3ccc(Cl)cc3)o2)N=C1C,-1,-16%,1%,35µM*,13µM*,-3%
CCSc1nnc(NC(=O)c2ccco2)s1,1,-4%,-4%,5%,-33%[59 µM],-3%
Cc1cccc(N(C)C(=O)Cn2cnc3nc4c(cc3c2=O)CCCC4)c1,/,/,2%,/,0%[59 µM],/
O=C(O)Cn1c(-c2ccccc2)nc2ccccc21,0,27µM*,-6%,22%,40µM*,1%
COc1ccc(OC)c(NC(=O)C2CCCN(S(=O)(=O)c3cccc4nsnc34)C2)c1 (stereo unspecified),-4,3.4µM*!,-20%,-7%,23%[0.501 µM],0%
CC1=CC(=O)C=C(C)C1=NOC(=O)c1cccc([N+](=O)[O-])c1,-1,9.5µM*,3%,-22%,?,-2%
COC(=O)c1cc(N2C(=O)C3C4C=CC(CC4)C3C2=O)ccc1Cl (stereo unspecified),1,-8%,11%,17%,25%,1%
COc1cc2c(cc1OC)/C(=C/C(=O)c1cccc([N+](=O)[O-])c1)NCC2,1,?,-1%,-1%,-45%,-1%
C/C(=N/Nc1ccnc2cc(Cl)ccc12)c1ccc(N)cc1,0,-6%,-13%,/,1.8µM*,-1%
O=C1/C(=C/c2ccncc2)SC(=S)N1Cc1ccccc1,1,?,71µM*,?,/,-4%
CCOc1ccc(N=C2Sc3nc4ccc(C)cc4cc3CN2CCOC)cc1,-1,-7%,3%,?,?,3%
CC(C)CO/N=C1/C[C@@H](O)[C@@H](O)[C@@H]2[C@H]3C(=O)N(c4ccc(F)cc4F)C(=O)[C@@H]3CC[C@H]12,/,/,/,-2%,/,/
COC(=O)COc1ccc(/C=C2/NC(=O)N(CC(=O)OC)C2=O)cc1,-10,2%,1%,14%,-22%,0%
COc1ccc(C(=O)N/N=C/c2cc3ccccc3[nH]c2=S)cc1,1,15µM*,-2%,-8%,0.71µM*,-3%
CCN(CC)C(=O)CSc1nc(-c2ccccc2)cc(-c2ccc(OC)cc2)c1C#N,/,/,0%,/,-40%[59 µM],/
COCC1CCN(Cc2c(C(=O)N3CCc4ccccc4C3)nc3ccc(Cl)cn23)C1 (stereo unspecified),-2,-23%,-9%,-13%,40µM*,-7%
CC(=O)N1CCc2c(sc3c2c(=O)n(CCc2ccccc2)c(=O)n3CC(=O)Nc2ccccc2F)C1,/,/,8%,/,-5%[59 µM],/
COc1ccc(N/C=C2\C(=O)CCc3c2oc2cc(Cl)c(O)c(Cl)c32)cc1,1,-9%,-17%,-18%,40µM*,0%
COc1ccc(C(=O)/C=C2\Sc3ccccc3N2C)cc1,-3,?,3%,0%,?,-13%
O=C(OCC(=O)N1N=C(c2ccc(Cl)cc2)CC1c1ccco1)c1cccnc1 (stereo unspecified),2,-30%,40µM*,/,/,-1%

# Assay outcomes as filed in PubChem BioAssay.
